This note sets out measurements from PubChem BioAssay (Tox21).

Unmarked numbers belong to inactive results. Inconclusive results are not listed. Activity calls are given as the source filed them. Unless noted, calls follow the shape of the dose curve; as a rule, active = well fitted curve in the direction sought with a large enough effect in the repeat runs; inconclusive = weak or mixed curves; inactive = no such curve, though single readings can be large; an effect the other way counts as inactive or inconclusive.

Assay [1] in a line: qHTS assay for small molecules that induce genotoxicity in human embryonic kidney cells expressing luciferase-tagged ATAD5 (AID 651632). Also: nearly all actives have a fitted effect of over 15% in size. Also: potency is read from the fitted curve at half-maximal effect. In a few lines: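 Genotoxicity read-out via ATAD5-luciferase: HEK293T cells, 16 hr compound incubation at 37C, Amplite detection.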
In general terms: Quantitative high-throughput screening tests each substance at several concentrations.

Assay [2] can be described thus: qHTS assay for small molecule agonists of the p53 signaling pathway - cell viability (AID 651633; calls by dose curve;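 also: p53RE-bla HCT reporter cells with a stable beta-lactamase p53 reporter; series mostly up to about 83 µM; nearly all actives have a fitted effect of over 30% in size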). In a few lines:
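p53RE-bla cells, seeded at 4,000 per well and rested 5 h at 37 C/5% CO2, received compounds in DMSO for 16 h at 37 C. CellTiter-Glo was then added, and luminescence was read after 30 min at room temperature to gauge cytotoxicity.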

Assay [3] is described as follows: qHTS assay for small molecules that induce genotoxicity in human embryonic kidney cells expressing luciferase-tagged ATAD5 - cell viability (AID 651634; calls by dose curve; also: nearly all actives have a fitted effect of over 25% in size). In a few lines: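 Live-cell protease activity (CellTiter-Fluor, fluorescence) indicates viability. HEK293T cells with luciferase-tagged ATAD5; 15.5 hr compound treatment at 37C.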
Assay [4] in a line: qHTS assay for small molecule disruptors of the mitochondrial membrane potential - cell viability (AID 720634; calls by dose curve;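 also: human HepG2 liver cancer cells; series mostly up to about 83 µM; nearly all actives have a fitted effect of over 20% in size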). In short, it runs like this: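 Human hepatoma HepG2 cells were treated for 1 hr with test chemicals, then given m-MPI dye and CellTiter-Glo. Cell viability reflects luminescence proportional to cellular ATP.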
A short description of assay [5]: qHTS assay to test for compound auto fluorescence at 590 nm (red) in HepG2 cells (AID 720674). In short, it runs like this: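 Intrinsic compound fluorescence in the red window (Ex/Em 540/590 nm) is measured in attached HepG2 cells exposed for 1 hr, DMSO vehicle as baseline, benchmarked to Rose Bengal sodium.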
Assay [6] is described as follows: qHTS assay to test for compound auto fluorescence at 535 nm (green) in HepG2 cells (AID 720675).
Assay [7] in a line: qHTS assay to test for compound auto fluorescence at 460 nm (blue) in HEK293 cells (AID 720678). In short, it runs like this:
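Cells were seeded and left to adhere for 4-5 hr at 37C. Compounds were then pin-transferred. After an overnight incubation at 37C under 5% CO2, intrinsic fluorescence at 405/460 nm was measured and referenced to triamterene.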

A short description of assay [8]: qHTS assay to test for compound auto fluorescence at 590 nm (red) in HEK293 cells (AID 720679). In a few lines: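 Each well held 2,000 HEK293 cells in medium containing 10% dialyzed FBS. Following 4-5 hr attachment at 37C, 23 nL test compound or DMSO was added; plates sat overnight, and red fluorescence (540/590nm) was recorded.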
A short description of assay [9]: qHTS assay to test for compound auto fluorescence at 535 nm (green) in HEK293 cells (AID 720680).
Assay [10] in a line: qHTS assay to test for compound auto fluorescence at 460 nm (blue) in HEK293 cell free culture (AID 720681). In a few lines:
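Test compounds were pinned into cell-free culture medium (DMEM with 10% FBS) and fluorescence was read directly at Ex/Em 405/460 nm. Signals were expressed as fluorescence equivalents of triamterene, with DMSO vehicle as control.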

Assay [11] can be described thus: qHTS assay to test for compound auto fluorescence at 590 nm (red) in HEK293 cell free culture (AID 720683). In a few lines:
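Tox21 10K library compounds were pinned into cell-free DMEM with 10% FBS and fluorescence was read at excitation 540 nm. Activity is expressed as Rose Bengal sodium equivalency.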

A short description of assay [12]: qHTS assay to test for compound auto fluorescence at 590 nm (red) in HepG2 cell free culture (AID 720684). In short, it runs like this:
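Red fluorescence (540 nm excitation, 590 nm emission) was measured after compound transfer into cell-free MEM supplemented with 10% FBS. Values are equivalencies against Rose Bengal sodium.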

A short description of assay [13]: qHTS assay to test for compound auto fluorescence at 460 nm (blue) in HepG2 cell free culture (AID 720685). In a few lines: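 Compound (23 nL) or DMSO pinned into cell-free MEM with 10% FBS; blue fluorescence read at 405/460 nm excitation/emission, expressed as auto-fluorescence equivalency to triamterene.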
The nature of assay [14]: qHTS assay to test for compound auto fluorescence at 535 nm (green) in HepG2 cell free culture (AID 720686).
Assay [15] is described as follows: qHTS assay to test for compound auto fluorescence at 460 nm (blue) in HepG2 cells (AID 720687). In a few lines:
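Cells (2,000/well in MEM with 10% FBS) attached overnight at 37 C, then were exposed to compound or DMSO for 1 hr at 37 C, 5% CO2. Fluorescence read at Ex/Em 405/460 nm, expressed as triamterene-equivalent signal.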

Assay [16] addresses Glucocorticoid receptor (Homo sapiens) (UniProt P04150). Nature of the assay: qHTS assay to identify small molecule antagonists of the glucocorticoid receptor (GR) signaling pathway (AID 720692; active = well fitted inhibition curve with a large enough effect in the signal ratio in the repeat runs, not every such curve was filed as active; the % refers to the signal ratio). In short, it runs like this: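 Fluorescence from cleaved LiveBLAzer B/G FRET substrate reports GRE-driven beta-lactamase in HeLa cells; compounds are tested against 5 nM dexamethasone (final) over 18 h at 37 C, substrate incubation 2 h at room temperature.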

Assay [17] in a line: qHTS assay to test for compound auto fluorescence at 535 nm (green) in HEK293 cell free culture (AID 720682). In a few lines: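 Measurement is a direct plate read of green fluorescence (485 nm in, 535 nm out) after compound addition to serum-supplemented DMEM lacking cells, with fluorescein used to express intensities.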
Assay [18] can be described thus: qHTS assay for small molecule disruptors of the mitochondrial membrane potential (AID 720635). Also: potency is read from the fitted curve at half-maximal effect. In a few lines:
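HepG2 cells (2,000/well) attached overnight at 37C, then took compound for 1 hr at 37C, 5% CO2. Mito-MPS dye was added for 30 min; fluorescence was read at 490/535 nm (monomers) and 540/590 nm (aggregates).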

The target in assay [19] is Glucocorticoid receptor (Homo sapiens) (UniProt P04150). In words: qHTS assay to identify small molecule agonists of the glucocorticoid receptor (GR) signaling pathway (AID 720691; active = well fitted activation curve with a large enough effect in the signal ratio in the repeat runs, not every such curve was filed as active; the % refers to the signal ratio). In a few lines:
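Beta-lactamase reporter activity, read as fluorescence intensity, was measured in GR-bla HeLa cells exposed to compounds for 18 h at 37 C and then loaded with LiveBLAzer B/G FRET substrate for 2 h at room temperature.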

Sequence of Glucocorticoid receptor (Homo sapiens) (P04150 whole entry, looked up): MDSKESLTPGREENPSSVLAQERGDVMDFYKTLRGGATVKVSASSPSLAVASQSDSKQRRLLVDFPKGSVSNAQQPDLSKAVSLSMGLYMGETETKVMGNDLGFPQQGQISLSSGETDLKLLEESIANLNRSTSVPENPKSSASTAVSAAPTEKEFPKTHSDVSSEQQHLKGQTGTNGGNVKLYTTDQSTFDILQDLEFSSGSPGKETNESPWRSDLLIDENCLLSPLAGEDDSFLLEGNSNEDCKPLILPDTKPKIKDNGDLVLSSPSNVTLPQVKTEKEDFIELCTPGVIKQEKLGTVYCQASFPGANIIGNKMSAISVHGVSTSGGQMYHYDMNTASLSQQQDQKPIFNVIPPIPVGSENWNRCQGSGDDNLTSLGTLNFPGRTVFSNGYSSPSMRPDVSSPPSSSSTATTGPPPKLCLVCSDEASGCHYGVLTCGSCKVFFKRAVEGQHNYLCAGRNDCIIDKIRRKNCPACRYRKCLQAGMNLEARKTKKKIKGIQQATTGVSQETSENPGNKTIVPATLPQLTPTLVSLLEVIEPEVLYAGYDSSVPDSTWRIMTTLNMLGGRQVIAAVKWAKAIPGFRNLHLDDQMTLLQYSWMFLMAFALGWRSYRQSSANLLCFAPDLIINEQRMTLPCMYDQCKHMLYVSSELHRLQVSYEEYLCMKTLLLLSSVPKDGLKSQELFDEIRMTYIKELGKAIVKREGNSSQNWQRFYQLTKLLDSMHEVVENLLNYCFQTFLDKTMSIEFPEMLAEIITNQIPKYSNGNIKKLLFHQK

Take `COc1nc(C)nc(N)n1`: the Potency entry in assay [1], in assay [2], in [3], in assay [4], in [7] and in assay [10] was “inactive” each time. In addition, the Potency entry in [13], in [15] and in [16] was “inactive” in each case. Besides, the call in assay [5], in assay [6], in assay [8], in [9], in assay [11] and in assay [12] was inactive. Further, the call in assay [14] was inactive.

As to `CN(C)C(=O)C(CCN1CCC(O)(c2ccc(Cl)cc2)CC1)(c1ccccc1)c1ccccc1`, the Potency result in assay [1], in assay [4], in assay [7], in [10], in assay [13] and in [15] was “inactive” in each case. Besides, the molecule was called inactive in assay [5], in assay [6], in assay [8], in assay [9], in [17] and in assay [11]. In addition, the result in assay [12] and in assay [14] was inactive.

For the molecule `CCCc1ccccc1O`, the Potency entry in [1], in assay [3], in assay [10], in assay [13], in assay [15] and in [19] was “inactive” in each case. The Potency result in assay [16] was “inactive”. For the same molecule, the Potency in assay [18] is 27.3 µM (active). Besides, the outcome in assay [5], in assay [6], in assay [8], in assay [9], in assay [17] and in assay [11] was inactive. The result in assay [12] and in [14] was inactive.

As to `CC(=O)c1ccc(C)cc1`, the Potency entry in assay [1], in assay [2], in [3], in [4], in assay [7] and in assay [10] was “inactive” in each case. In addition, the Potency entry in assay [13], in [15] and in assay [19] was “inactive” in each case. The molecule was called inactive in assay [5], in [6], in [8], in assay [9], in assay [11] and in assay [12]. The call in assay [14] was inactive.

Take `Cc1onc(-c2ccccc2)c1-c1ccc(S(N)(=O)=O)cc1`: the Potency result in assay [1], in assay [2], in [3], in assay [4], in [10] and in [13] was “inactive” each time. Also, the Potency entry in [15], in assay [19] and in assay [16] was “inactive” each time. In addition, the outcome in assay [5], in assay [6], in assay [8], in assay [9], in assay [17] and in [11] was inactive. Moreover, the outcome in assay [12] and in [14] was inactive.

For the molecule `O=S(=O)(c1cccc2cnccc12)N1CCCNCC1`, the Potency entry in [1], in assay [2], in assay [4], in assay [7], in [10] and in assay [13] was “inactive” throughout. In assay [15], the Potency entry is “inactive”. The result in [6], in [8], in [9], in assay [11] and in assay [14] was inactive.

`CC(C)(C)C(=O)/C=C/c1ccc(Cl)cc1`: the Potency entry in assay [1], in [2], in assay [3], in assay [4], in [7] and in [10] was “inactive” each time. The Potency entry in assay [13], in assay [15], in assay [19] and in assay [16] was “inactive” throughout. Moreover, the call in assay [5], in assay [6], in assay [8], in assay [9], in [11] and in [12] was inactive. For the same molecule, the outcome in [14] was inactive.

Turning to `C/C=C1\C(=O)C[C@H]2[C@@H]3CCC4=CC(=O)CC[C@]4(C)[C@H]3CC[C@]12C`, the Potency entry in assay [1], in assay [2], in assay [3], in assay [4], in assay [7] and in assay [10] was “inactive” throughout. Moreover, the Potency entry in assay [13] and in assay [15] was “inactive” each time. For the same molecule, the molecule was classed as inactive in assay [6], in assay [8], in assay [9], in [17], in [11] and in assay [12]. In addition, the molecule was classed as inactive in assay [14].

For the molecule `Cn1cnc2c(=O)[nH]c(N)nc21`, the Potency result in [1], in assay [2], in assay [3], in assay [4], in assay [7] and in [10] was “inactive” throughout. Besides, the Potency result in [13] and in assay [15] was “inactive” in each case. Also, the molecule was called inactive in assay [6], in assay [8], in assay [9], in assay [17], in [11] and in [12]. The outcome in [14] was inactive.

As for `CC(C)c1ccc2oc3nc(N)c(C(=O)O)cc3c(=O)c2c1`, the Potency in assay [1] was 4.73 µM (active). Moreover, the Potency entry in assay [2], in assay [3], in [4], in assay [10], in assay [13] and in assay [15] was “inactive” in each case. The Potency entry in assay [19] and in assay [16] was “inactive” throughout. Moreover, the molecule was called inactive in [5], in assay [6], in [8], in assay [9], in [11] and in [12]. Moreover, the molecule was classed as inactive in assay [14].
